These results are taken from ChEMBL document CHEMBL3433997, “St. Jude Leishmania screening dataset” (2016).

Usually inhibition stands for the percentage by which the read-out fell short of the control.

Structures are written as SMILES.

Chain of Solute carrier family 2, facilitated glucose transporter member 1 (Homo sapiens) (P11166 whole entry): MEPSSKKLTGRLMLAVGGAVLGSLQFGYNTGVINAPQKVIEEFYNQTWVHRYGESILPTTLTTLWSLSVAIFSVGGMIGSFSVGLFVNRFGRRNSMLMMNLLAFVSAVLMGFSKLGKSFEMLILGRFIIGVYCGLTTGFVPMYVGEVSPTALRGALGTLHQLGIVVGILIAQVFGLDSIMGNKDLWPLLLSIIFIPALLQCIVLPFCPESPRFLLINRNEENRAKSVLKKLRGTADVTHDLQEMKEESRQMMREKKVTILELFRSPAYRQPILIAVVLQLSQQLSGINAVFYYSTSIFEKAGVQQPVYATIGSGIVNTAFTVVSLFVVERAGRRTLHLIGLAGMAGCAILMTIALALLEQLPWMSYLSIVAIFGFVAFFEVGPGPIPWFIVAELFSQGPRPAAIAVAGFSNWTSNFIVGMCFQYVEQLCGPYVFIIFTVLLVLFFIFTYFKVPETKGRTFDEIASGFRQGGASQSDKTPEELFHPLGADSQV

The test concerns the target Solute carrier family 2, facilitated glucose transporter member 1 (Homo sapiens) (UniProt P11166). Nature of the test: ST_JUDE_LEISH: Cytotoxicity at 2uM final concentration against transgenic Leishmania Mexicana promastigotes LmGLUT1 that are glucose transport deficient and complemented with the human glucose transporter GLUT1. Activity is measured by DNA content using SYBR green in vitro. Type of test: functional.
Compound `COc1ccccc1CCNc1nc(C)cc(N[C@@H](CC(C)C)C(=O)NCc2cccc(F)c2)n1` came in with an inhibition of 9.56%.
The compound `CCN(C(=O)c1ccc(NC(=O)c2cccs2)cc1)c1nc2c(C)cccc2s1` showed an inhibition of 1.43%.
Compound `COCCN1CCN(Cc2ccc(-c3ccc(-c4nc5cccc(C)c5[nH]4)s3)cc2)CC1` displayed an inhibition of 8.84%.
As for `O=C(OCc1ccccc1)N1CCc2c([nH]c3ccccc23)C1CCC(F)(F)F` (centres undefined), the figure is 3.72%; as for `COc1cc(C=C(C2=NC(=O)CS2)c2nc3cccnc3n2C)ccc1O`, 5.2%.
The same measure for `COc1cccc(CNC(=O)c2ccnc(-c3ccc(CNCCOc4ccccc4)cc3)c2)c1`: 1.12%.
In turn, `COc1ccc2nc3cc(Cl)ccc3c(Nc3ccc(Oc4ccc(Nc5c6ccc(Cl)cc6nc6ccc(OC)cc56)cc4)cc3)c2c1` gave an inhibition of 1.15%.
With `O=C(Nc1ccc2c(ccn2C2CCCN(Cc3cc(F)cc(F)c3F)CC2)c1)c1ccco1` (centres undefined), the inhibition stood at 1.97%.
`COc1ccc(N2CCN(CCCCNC(=O)c3ccc(NC(=O)c4cc(C(F)(F)F)cc(C(F)(F)F)c4)cc3)CC2)cc1OC` had an inhibition of 1.59%.
The same measure for `COc1cc2nc(N3CCC(CNC(=O)c4ccc(-c5ccc(Cl)cc5)cc4)CC3)nc(N)c2cc1OC`: 9.23%; for `O=C(C=Cc1ccc(C(=O)Nc2ccc(C3=NCCN3)cc2)cc1)Nc1ccc(C2=NCCN2)cc1`: 5.16%; for `COC(=O)C1=C(C)NC2=C(C(=O)CC(c3ccc(OC)c(OC)c3)C2)C1c1cccc(O)c1` (centres undefined): 3.8%.
As for `CCOC(=O)c1cnc2c(OC)cc(OC)c(Cl)c2c1Nc1cccc(C)c1`, the figure is 9.4%; as for `COc1c(C2CCN(CCCCNC(=O)c3cc(-c4ccc(Cl)cc4)oc3C)CC2)ccc2c1CCCC2`, 9.04%.
